The text below walks through data of PubChem BioAssay AID434973 (Sanford-Burnham Center for Chemical Genomics, 2010).

What is called inhibition is the change of the read-out against control, counted positive when it falls.

Structures are written as SMILES. The whole screen tested about 330,000 compounds, of which about 4,900 (1.5%) were called active.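 The calls were made as follows: active = inhibition above about 50% at the single test dose (limit read from the data); inactive = the rest.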 This excerpt belongs to a sample that is enriched for actives.

This experiment has as its target Sentrin-specific protease 7 (Homo sapiens) (UniProt Q9BQF6). The experiment in a line: SENP7 protease inhibitors, primary screen, biochemical, luminescence, uHTS (AID 434973).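 Also: plate controls were DMSO with enzyme for no effect and no enzyme buffer wells for full effect.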 Particulars: recombinant SENP7, Z-RLRGG-aminoluciferin luminescence, 40 min; at 5 µM; stronger effect = higher value.
With `COc1ccccc1N(CC(=O)Nc1ccccc1C(=O)N1CCCC1)S(C)(=O)=O`, the inhibition was 5.42% (inactive).

As for `CC(=O)N1c2ccc(S(=O)(=O)N3CCCC(C(=O)Nc4ccc(C)cc4C)C3)cc2CC1C` (stereo unspecified), the inhibition is 7.52% (inactive).

As for `COc1cc(Cl)cc(C2NC(=O)NC(C)=C2C(=O)NCc2ccccc2)c1O` (stereo unspecified), the inhibition is -4.23% (inactive).

`COCC1CCN(C(=O)C2CCC(=O)N(Cc3cccc(C(F)(F)F)c3)C2)CC1` (stereo unspecified): the inhibition was 9.9% (inactive).

Take `Cc1ccc(/C(N)=N/OC(=O)COc2ccc(Cl)c(C)c2)cc1`: the inhibition was -1.43% (inactive).

For the compound `COc1ccc(C(=O)OCC(=O)c2cc(C)n(CC3CCCO3)c2C)cc1[N+](=O)[O-]` (stereo unspecified), the inhibition is -9.42% (inactive).

For `CSc1cccc(NC(=O)CSc2ccccc2)c1`, the inhibition was 4.87% (inactive).

In the case of `COc1ccccc1-c1oc2ccccc2c1C#CCCCCO`, the inhibition is 5.54% (inactive).

As to `O=C(Nc1ccn(Cc2ccccc2F)n1)c1ccc(COc2ccc(Cl)cc2Cl)o1`, the inhibition was -4.47% (inactive).

Consider `O=C(Nc1ccc(Cl)cc1)c1ccsn1`, for which the inhibition is 51% (active).

On to `COc1ccc(C(=O)N2CCN(c3ncccn3)CC2)cc1S(=O)(=O)N1CCOCC1`, for which the inhibition was 0.314% (inactive).

As to `COc1ccccc1N1CCN(C(=O)C(=O)N/N=C/c2ccccc2F)CC1`, the inhibition was -1.74% (inactive).

Turning to `CCCCCc1ccc(-c2ccc(C(=O)O)cc2)nc1`, the inhibition is 92.8% (active).

For the compound `COc1cc(SC)ccc1C(=O)N(Cc1ccccc1)c1ccccc1`, the inhibition was -1.54% (inactive).

Regarding `CN(C(=O)c1cc2c(=O)n3ccccc3nc2s1)C1CCCCC1`, the inhibition is -3.91% (inactive).

As to `Cc1cccc(/C(N)=N/OC(=O)c2ccccc2Cl)c1`, the inhibition was 98.2% (active).

As to `Cc1cccc(-n2c(C)cc(/C=N\NC(=O)c3cccs3)c2C)c1`, the inhibition is -3.16% (inactive).

For `CCCc1ccc(OCCNC(=O)c2ccco2)cc1`, the inhibition was -0.541% (inactive).

In the case of `COc1ccccc1C1CCN(C(=S)Nc2ccc(Br)cc2)CC1`, the inhibition was 5.73% (inactive).

Take `c1ccc2[nH]c(-c3nc4ccccc4[nH]3)nc2c1`: the inhibition was 99.5% (active).

`COc1ccc(C(=O)NC2CCN(C(=O)Nc3ccc(F)cc3)CC2)cc1`: the inhibition is -1.37% (inactive).

Regarding `Clc1ccc(Nc2nc(-c3cccs3)cs2)nc1`, the inhibition is 11% (inactive).

Turning to `COC(=O)c1oc2ccc(Br)cc2c1NC(C)=O`, the inhibition was -6.53% (inactive).

For `COC(=O)C1(C)NC(c2ccccc2OC)C2C(=O)N(c3ccccc3)C(=O)C21` (stereo unspecified), the inhibition is -1.56% (inactive).

In the case of `S=c1[nH]nc(-c2cc(-c3ccsc3)n[nH]2)n1-c1ccccc1`, the inhibition was 4.56% (inactive).

For `Nc1nc(C23CC4CC(CC(C4)C2)C3)cs1`, the inhibition was 3.32% (inactive).

Take `Brc1ccc(-c2noc(-c3ccccc3)n2)o1`: the inhibition was 88.5% (active).

As to `COc1cc2c(cc1OC)C(C)N(S(=O)(=O)c1cnc(Cl)c(Cl)c1)CC2` (stereo unspecified), the inhibition was 7.13% (inactive).

Regarding `COc1ccccc1OCC(=O)O/N=C(\N)c1ccccn1`, the inhibition is 7.18% (inactive).

Turning to `COc1cccc(/C=N\Nc2nncc(-c3ccccc3)n2)c1`, the inhibition is 24.7% (inactive).

With `Cc1ccc2cc(/C=N/Nc3ccc(C(=O)O)cc3)c(Cl)nc2c1`, the inhibition was -6.79% (inactive).

In the case of `CCOc1cc(/C=C/C(=O)OCC(=O)NCCN2C(=O)CSC2=O)ccc1OCC(C)C`, the inhibition is 4.69% (inactive).

Take `CSCCNCc1cn(-c2ccc(F)cc2F)nc1-c1ccccc1C`: the inhibition is 8.28% (inactive).

On to `CCOC(=O)CSc1nnc(-c2ccc([N+](=O)[O-])cc2)o1`, for which the inhibition was -2.17% (inactive).

Consider `O=C(c1cc(COc2c(F)cccc2F)on1)N1CCSCC1`, for which the inhibition was 0.456% (inactive).

Consider `CCCCN(CC)C(=O)c1ccccc1Oc1ccccc1`, for which the inhibition was 6.13% (inactive).

With `CCCc1nc2oc3c(OCC)ncnc3c2c2c1COC(C)(C)C2`, the inhibition is -3.93% (inactive).

With `COc1ccc(CCNC(=O)C(=O)NCC2CCNCC2)cc1OC`, the inhibition was 2.84% (inactive).

On to `CN(C)c1cccc(C(=O)N2CCC(n3nccc3NC(=O)C3CCOC3)CC2)c1` (stereo unspecified), for which the inhibition is 9.95% (inactive).

For `Clc1ccc(-c2cc(-c3ccccn3)on2)c(Cl)c1`, the inhibition was 99.4% (active).

Turning to `Cc1noc(C)c1COc1ccc(C(=O)NCCOc2ccccc2)cc1`, the inhibition is -6.96% (inactive).

In the case of `O=C(COC(=O)c1ccco1)NCc1ccc(Cl)cc1`, the inhibition was -0.452% (inactive).

With `COc1cccc(NC(=O)CCNS(=O)(=O)c2ccc3c(c2)oc(=O)n3C)c1`, the inhibition is 7.4% (inactive).

Regarding `O=C(COC(=O)c1ccc(Br)o1)NC12CC3CC(CC(C3)C1)C2`, the inhibition is 7.39% (inactive).

For `O=c1[nH]c(/C=C/c2cccc(Br)c2)nc2ccccc12`, the inhibition was 65.8% (active).

For `COC(=O)c1ccc([C@@H](O)[C@H](C)C(=O)CC(=O)OC(C)(C)C)cc1`, the inhibition is 6.36% (inactive).

`Cc1ccc(C(=O)NCC(=O)O)s1`: the inhibition is -11.9% (inactive).

In the case of `Cc1ccc(C)c(C(=O)N2CCC(n3nccc3NC(=O)C3CC3)CC2)c1`, the inhibition is 0.772% (inactive).

As to `Cc1ccc2cc3cc(C(=O)N4CCCCCC4)oc3nc2c1`, the inhibition is 55.3% (active).

On to `CCOC(=O)c1sc(NC(=O)c2sc(C)nc2C)nc1C`, for which the inhibition was 31.9% (inactive).

Turning to `C=C(Br)Cn1c(CCCC)nc2ccccc21`, the inhibition is 2.52% (inactive).

In the case of `CCCCN1Cc2c(nc3cc(-c4ccccc4)[nH]n3c2=O)C1=O`, the inhibition is -4.67% (inactive).

Regarding `COc1ccc(N=C(C)c2sc3ccccc3c2O)cc1`, the inhibition is 83.7% (active).

With `COC(=O)Cc1ccc(OC(=O)C2CCN(S(=O)(=O)c3ccc(OC)c(OC)c3)CC2)cc1`, the inhibition is -4.03% (inactive).

For the compound `O=C(Nc1ccccc1-c1nc2ccccc2[nH]c1=O)c1cccs1`, the inhibition was -0.595% (inactive).

For the compound `O=C(Nc1ccc(N2CCOCC2)cc1)c1ccc2c(c1)OCO2`, the inhibition is 16.9% (inactive).

As to `O=C(OCc1ccc([N+](=O)[O-])cc1)C1CC(=O)N(Cc2ccccc2Cl)C1` (stereo unspecified), the inhibition was 2.69% (inactive).

Regarding `CN(C)S(=O)(=O)c1cc(NC(=O)CN2C(=O)NC3(CCCc4ccccc43)C2=O)ccc1Cl` (stereo unspecified), the inhibition was -13.5% (inactive).

As for `Cc1ccc(-c2cn3cc(C)ccc3n2)cc1`, the inhibition was 86.5% (active).

On to `Cc1ccnc(NC(=O)CCCOc2ccccc2)c1`, for which the inhibition was -12.2% (inactive).

In the case of `CC(=O)Nc1ccc(/C=C/C(=O)c2ccccc2)cc1`, the inhibition was -13.6% (inactive).

For `COc1ccc(-c2csc(NC(=O)COC(=O)Cc3ccc(Cl)cc3Cl)n2)cc1`, the inhibition was 4.91% (inactive).

As to `Oc1ccc(N=Nc2nccs2)c(O)c1`, the inhibition is 74.3% (active).

Turning to `CC(C)COC(=O)n1c(=O)oc2ccc(S(=O)(=O)N3CCCCC3)cc21`, the inhibition was -5.94% (inactive).

With `CCc1ccc2oc(-c3ccc(N)cc3)nc2c1`, the inhibition is 97.1% (active).

For `COC(=O)[C@H](CC(C)C)NC(=O)N1CCCCC1C` (stereo partly specified), the inhibition was 1.79% (inactive).

Take `O=c1c(-c2ccccc2)coc2cc(O)ccc12`: the inhibition is 66.2% (active).

On to `COc1ccccc1C(=O)NNC(=O)c1ccc(NC(=O)c2ccccc2)cc1`, for which the inhibition was 11.6% (inactive).

On to `CN(CCO)c1ccc(/C=N/Nc2nncc3ccccc23)cc1`, for which the inhibition was 93% (active).

On to `Cc1noc(C)c1C(=O)NCCc1ccc(S(N)(=O)=O)cc1`, for which the inhibition is 10.1% (inactive).

As for `COc1ccc(C(=O)n2nc(C)c(Br)c2C)cc1OC`, the inhibition was 0.64% (inactive).

Regarding `CCCCN(C(=O)C1CCC1)c1c(N)n(Cc2ccccc2)c(=O)[nH]c1=O`, the inhibition is 5.98% (inactive).

On to `CCOc1ccc(C(=O)COC(=O)c2ccc(-n3cnnn3)cc2)cc1`, for which the inhibition was -0.201% (inactive).

`Cc1cc(C(=O)N/N=C\C(Br)=C\c2ccccc2)c(C)o1`: the inhibition was 21.1% (inactive).

For the compound `O=C(Oc1ccc(-c2nc(-c3ccccn3)no2)cc1)c1ccccc1`, the inhibition is 99.8% (active).

As to `Cc1cc(NC(=O)C(C)SCC(=O)Nc2ccccc2N2CCCCC2)no1` (stereo unspecified), the inhibition was 7.37% (inactive).

Take `N#CCCN(C(=O)COC(=O)c1ccc2c(c1)OCCO2)c1ccccc1`: the inhibition was 3.84% (inactive).

As to `Cc1[nH]n(C(N)=S)c(=O)c1N=Nc1ccc(Cl)cc1Cl`, the inhibition is 51.8% (active).

With `CCN(CC)S(=O)(=O)c1ccc(C(=O)N2CCN(C3=NS(=O)(=O)c4ccccc43)CC2)cc1`, the inhibition is 0.565% (inactive).

`NC1=NN(c2cccc(C(=O)O)c2)C(=O)C1`: the inhibition was 5.47% (inactive).

Take `CCCCN=C(N)/C(C(=O)OCC)=C(\O)c1ccc(OC)cc1`: the inhibition was 13.1% (inactive).

With `COc1ccc(/C=N/NC(=O)c2cc(-c3cccc(C)c3)nc3ccccc23)cc1O`, the inhibition was 7.7% (inactive).

In the case of `COC(=O)c1nn(-c2cccc(Cl)c2)ccc1=O`, the inhibition was 3.97% (inactive).

Regarding `Cc1ccnc(Nc2nc3ccccc3s2)n1`, the inhibition was 88.5% (active).

Regarding `O=C(CN1C(=O)NC(Cc2ccccc2)(Cc2ccccc2)C1=O)NCC1CCCCC1`, the inhibition is -0.975% (inactive).

Turning to `O=C(COC(=O)c1ccccn1)NNC(=O)c1ccc(Br)cc1`, the inhibition is 8.04% (inactive).

As for `CC12CN(Cc3ccccc3)CC(C)(CN(Cc3ccccc3)C1)C2=NO`, the inhibition was -9.93% (inactive).

With `CC1(C)CC(=O)C(C=NCCN2CCN(C(=S)Nc3cccc(Cl)c3)CC2)=C(O)C1`, the inhibition is -11.9% (inactive).

As for `O=C(Nc1ccc(C(=O)O)c(O)c1)c1ccccc1`, the inhibition is 85.1% (active).

Take `CSc1nc(C)nc(C2CC2)c1C#N`: the inhibition is -2.65% (inactive).

With `Cc1ccc2sc(NNC(=O)c3ccc4c(c3)OCCO4)nc2c1C`, the inhibition was 2.93% (inactive).

In the case of `CCCCNc1ccc(C(=O)Nc2cccc(C)n2)cc1[N+](=O)[O-]`, the inhibition is -7.17% (inactive).

`O=C(c1ccc(S(=O)(=O)c2ccccc2)cc1)N1CCCCCC1`: the inhibition was 3.58% (inactive).

Take `CCCCCc1ccc(-c2cn(Cc3ccc4ccccc4c3)nn2)cc1`: the inhibition is -7.9% (inactive).

Regarding `COc1cccc(C(=O)Nc2ccc(N3CCCC3)cc2)c1`, the inhibition was 99.4% (active).

For `CCC(=O)c1ccc(OCC(O)Cn2nc(C)c(C(C)=O)c2C)cc1` (stereo unspecified), the inhibition was 0.247% (inactive).
